From the supplement of paper PMC10849652
Targets with a hit are over-represented here; the source holds about 7,900 in all. About 0.6% of all pairs of compound and target were hits.

What was measured:
Test in all cases: log2 fold change, soluble protein after heating vs DMSO (PISA); higher = thermal stabilisation; K562 cells, 10 uM, 30 min; active = over 0.2 and 3.5 SD of the protein, either way, in both replicates (recomputed)
[1] = compound: C1COCCN1CCN2C3=CC=CC=C3N=C2NC(=O)C4=CC(=CC=C4)[N+](=O)[O-] [IRAK-1-4 Inhibitor I]
Procedure, shortened: (§1)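 Aliquots of K562 cells (2×10^6 cells/mL) treated with 10 μM compound for 30 min were heated for 3 min over 48°C-58°C. After pooling and extraction in PBS with 0.5% NP-40 at 4°C, soluble protein from a 21,000xg, 90 min spin was quantified by TMTpro 16plex LC-MS/MS with channel sums equalised. Thermal stability is expressed against control samples, from duplicates, as a log2 fold change.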

[2] = compound: C=CC(=O)N1CCC[C@@H](n2nc(-c3ccc(Oc4ccccc4)cc3)c3c(N)ncnc32)C1 [ibrutinib]
Procedure, shortened: as §1

[3] = compound: CC(=O)c1cnc2ccc(-c3cc(Cl)c(O)c(Cl)c3)nc2c1N[C@H]1CC[C@H](CN(C)C)CC1
Procedure, shortened: as §1

[4] = compound: CC(C)(C)Cn1c(N)nc2ccc(-c3[nH]c(C(C)(C)C)nc3-c3ccc(F)cc3)nc21 [ralimetinib]
Procedure, shortened: as §1

[5] = compound: CC(C)(O)CC(=O)NCCn1ccc2ncnc(Nc3ccc(Oc4cccc(C(F)(F)F)c4)c(Cl)c3)c21
Procedure, shortened: as §1

[6] = compound: CC(C)C1=C2N=C(C=C(N2N=C1)NCC3=CC=CC=C3)NCCCCCCN
Procedure, shortened: as §1

[7] = compound: CC(C)C[C@@H](C=O)NC(=O)[C@H](CC(C)C)NC(=O)[C@H](CC(C)C)NC(=O)OCc1ccccc1
Procedure, shortened: as §1

[8] = compound: CC(C)N(C[C@H]1O[C@@H](n2cnc3c(N)ncnc32)[C@H](O)[C@@H]1O)[C@H]1C[C@@H](CCc2nc3cc(C(C)(C)C)ccc3[nH]2)C1 [pinometostat]
Procedure, shortened: as §1

[9] = compound: CC1=C(C(CC(=O)N1)C2=CC=C(C=C2)C(F)(F)F)C(=O)NC3=C(C=C4C(=C3)C=NN4)F
Procedure, shortened: as §1

[10] = compound: CC1=C(C2=C(C=C1)C(=O)C3=CC=CC=C3N2CCCN)C
Procedure, shortened: as §1

Measured: log2 fold change

MTFR1L (UniProt Q9H019)
inactive: [1] 0.04 | [2] 0.048 | [3] -0.052 | [4] -0.005 | [5] 0.014 | [6] -0.412 | [7] 0.047 | [8] 0.003 | [9] 0.041 | [10] -0.05

NOL11 (UniProt Q9H8H0)
active: [10] 0.304
inactive: [1] 0.036 | [2] 0.031 | [3] 0.002 | [4] -0.028 | [5] 0.037 | [6] 0.21 | [7] -0.017 | [8] -0.014 | [9] -0.002

NELFB isoform 2 (UniProt Q8WX92)
inactive: [1] -0.03 | [2] -0.045 | [3] -0.144 | [4] -0.067 | [5] -0.154 | [6] -0.112 | [7] 0.001 | [8] 0.022 | [9] 0.017 | [10] 0.042

NOP56 (UniProt O00567)
inactive: [1] -0.03 | [2] 0.025 | [3] 0.015 | [4] 0.082 | [5] 0.108 | [6] 0.202 | [7] 0.234 | [8] 0.198 | [9] 0.086 | [10] 0.187

NARS2 (UniProt Q96I59)
active: [6] -0.31
inactive: [1] 0.044 | [2] 0.03 | [3] 0.034 | [4] -0.034 | [5] -0.121 | [7] -0.019 | [8] -0.019 | [9] -0.002 | [10] -0.006

NDUFA4 (UniProt O00483)
UniProt O00483, sequence (O00483 whole entry, looked up): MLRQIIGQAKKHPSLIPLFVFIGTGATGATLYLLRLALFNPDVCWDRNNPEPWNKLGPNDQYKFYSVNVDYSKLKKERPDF
inactive: [1] 0 | [2] -0.019 | [3] -0.024 | [4] -0.098 | [5] -0.029 | [6] -0.018 | [7] -0.009 | [8] -0.013 | [9] 0.032 | [10] 0.126

NUP107 (UniProt P57740)
UniProt P57740, sequence (P57740 whole entry, looked up): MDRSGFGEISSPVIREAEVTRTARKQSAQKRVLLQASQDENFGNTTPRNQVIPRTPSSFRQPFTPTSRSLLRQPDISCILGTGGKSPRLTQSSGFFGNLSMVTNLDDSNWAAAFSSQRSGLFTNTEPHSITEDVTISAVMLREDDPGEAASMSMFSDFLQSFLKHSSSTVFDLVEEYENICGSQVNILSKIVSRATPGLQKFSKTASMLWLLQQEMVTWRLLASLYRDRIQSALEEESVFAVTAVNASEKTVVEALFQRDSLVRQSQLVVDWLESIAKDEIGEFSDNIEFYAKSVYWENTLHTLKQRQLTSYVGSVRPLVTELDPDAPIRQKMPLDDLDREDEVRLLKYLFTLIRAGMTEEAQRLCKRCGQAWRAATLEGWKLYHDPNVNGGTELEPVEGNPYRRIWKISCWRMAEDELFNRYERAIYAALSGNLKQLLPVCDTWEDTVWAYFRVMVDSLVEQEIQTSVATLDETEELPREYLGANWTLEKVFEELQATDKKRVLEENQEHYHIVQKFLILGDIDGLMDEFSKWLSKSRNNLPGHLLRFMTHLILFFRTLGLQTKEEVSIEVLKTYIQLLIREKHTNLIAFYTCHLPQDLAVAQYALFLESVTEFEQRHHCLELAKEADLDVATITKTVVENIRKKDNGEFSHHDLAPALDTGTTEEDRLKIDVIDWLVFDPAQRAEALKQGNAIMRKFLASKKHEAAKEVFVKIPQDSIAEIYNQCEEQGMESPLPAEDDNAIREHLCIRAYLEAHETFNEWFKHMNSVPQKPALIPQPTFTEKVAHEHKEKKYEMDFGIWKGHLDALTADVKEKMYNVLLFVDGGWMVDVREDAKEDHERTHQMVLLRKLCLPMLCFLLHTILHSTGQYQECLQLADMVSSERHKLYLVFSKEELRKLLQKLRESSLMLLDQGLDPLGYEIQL
inactive: [1] -0.054 | [2] -0.152 | [3] -0.035 | [4] 0.035 | [5] 0.023 | [6] -0.005 | [7] 0.089 | [8] 0.165 | [9] 0.062 | [10] -0.052

NT5DC1 (UniProt Q5TFE4)
UniProt Q5TFE4, sequence (Q5TFE4 whole entry, looked up): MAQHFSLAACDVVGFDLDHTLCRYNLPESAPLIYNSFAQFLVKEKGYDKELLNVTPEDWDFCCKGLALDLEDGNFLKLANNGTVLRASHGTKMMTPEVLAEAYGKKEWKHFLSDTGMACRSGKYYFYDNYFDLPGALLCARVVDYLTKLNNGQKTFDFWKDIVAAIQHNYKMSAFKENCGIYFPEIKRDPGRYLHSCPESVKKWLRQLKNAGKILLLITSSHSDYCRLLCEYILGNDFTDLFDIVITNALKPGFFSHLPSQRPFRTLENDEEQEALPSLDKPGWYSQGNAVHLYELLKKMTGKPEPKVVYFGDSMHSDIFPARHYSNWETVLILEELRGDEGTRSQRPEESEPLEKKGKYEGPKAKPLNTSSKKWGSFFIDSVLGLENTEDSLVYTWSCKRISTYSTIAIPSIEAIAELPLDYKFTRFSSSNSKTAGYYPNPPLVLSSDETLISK
inactive: [1] 0.049 | [2] 0.021 | [3] -0.039 | [4] -0.054 | [5] -0.019 | [6] 0.02 | [7] -0.011 | [8] -0.024 | [9] -0.001 | [10] -0.022

PACS1 (UniProt Q6VY07)
active: [3] -0.297
inactive: [1] -0.002 | [2] -0.016 | [4] -0.024 | [5] -0.014 | [6] -0.011 | [7] 0 | [8] -0.029 | [9] -0.098 | [10] -0.007

MON2 isoform 5 (UniProt Q7Z3U7)
inactive: [1] 0.013 | [2] -0.036 | [3] -0.005 | [4] 0.097 | [5] -0.076 | [6] -0.088 | [7] 0.004 | [8] 0.048 | [9] -0.022 | [10] 0.055

NIBAN1 (UniProt Q9BZQ8)
UniProt Q9BZQ8, sequence (Q9BZQ8 whole entry, looked up): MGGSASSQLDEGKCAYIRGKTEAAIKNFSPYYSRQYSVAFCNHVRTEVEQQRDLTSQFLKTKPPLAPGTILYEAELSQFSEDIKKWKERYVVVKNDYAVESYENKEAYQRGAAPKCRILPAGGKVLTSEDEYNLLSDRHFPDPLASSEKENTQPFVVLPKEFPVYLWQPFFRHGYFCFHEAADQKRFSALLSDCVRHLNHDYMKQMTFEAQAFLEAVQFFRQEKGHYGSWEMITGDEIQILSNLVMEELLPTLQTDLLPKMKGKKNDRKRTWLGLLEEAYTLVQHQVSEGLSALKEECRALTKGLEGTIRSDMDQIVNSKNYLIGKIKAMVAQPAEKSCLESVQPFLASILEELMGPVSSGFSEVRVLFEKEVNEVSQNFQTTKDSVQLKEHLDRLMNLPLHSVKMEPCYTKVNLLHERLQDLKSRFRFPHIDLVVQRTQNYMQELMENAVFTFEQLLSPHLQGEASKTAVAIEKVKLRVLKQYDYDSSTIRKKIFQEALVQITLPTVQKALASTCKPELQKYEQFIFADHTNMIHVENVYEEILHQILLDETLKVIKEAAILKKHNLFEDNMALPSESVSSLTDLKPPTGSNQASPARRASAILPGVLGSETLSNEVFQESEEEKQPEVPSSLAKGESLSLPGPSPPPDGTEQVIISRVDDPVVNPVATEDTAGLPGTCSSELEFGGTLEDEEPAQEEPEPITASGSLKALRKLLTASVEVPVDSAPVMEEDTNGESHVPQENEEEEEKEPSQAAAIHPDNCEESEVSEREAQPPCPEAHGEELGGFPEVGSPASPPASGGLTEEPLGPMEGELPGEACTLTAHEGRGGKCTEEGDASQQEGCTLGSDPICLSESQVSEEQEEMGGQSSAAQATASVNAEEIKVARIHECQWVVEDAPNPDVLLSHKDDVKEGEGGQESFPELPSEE
active: [6] -0.277
inactive: [1] -0.125 | [2] 0 | [3] -0.163 | [4] 0.084 | [5] -0.07 | [7] 0.037 | [8] 0.068 | [9] -0.002 | [10] 0.02

NAA11 (UniProt Q9BSU3)
inactive: [1] 0.035 | [2] 0.049 | [3] -0.102 | [4] -0.024 | [5] -0.042 | [6] -0.075 | [7] 0.072 | [8] -0.131 | [9] -0.007 | [10] 0

NFE2 (UniProt Q16621)
UniProt Q16621, sequence (Q16621 whole entry, looked up): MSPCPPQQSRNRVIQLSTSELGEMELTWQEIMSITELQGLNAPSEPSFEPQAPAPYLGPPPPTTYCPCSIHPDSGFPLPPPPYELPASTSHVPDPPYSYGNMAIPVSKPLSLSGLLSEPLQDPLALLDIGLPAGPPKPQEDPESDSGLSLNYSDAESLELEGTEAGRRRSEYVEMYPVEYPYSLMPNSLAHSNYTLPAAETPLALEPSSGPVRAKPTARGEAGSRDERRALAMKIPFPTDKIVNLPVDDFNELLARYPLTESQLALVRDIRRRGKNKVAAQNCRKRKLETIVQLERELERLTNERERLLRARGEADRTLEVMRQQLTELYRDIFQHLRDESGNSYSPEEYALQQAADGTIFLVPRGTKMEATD
inactive: [1] 0.053 | [2] -0.039 | [3] 0.016 | [4] -0.06 | [5] 0.01 | [6] -0.119 | [7] 0.184 | [8] -0.001 | [9] 0.037
active: [10] -0.285

MYH11 isoform 2 (UniProt P35749)
inactive: [1] 0.035 | [2] -0.013 | [3] 0.028 | [4] -0.016 | [5] -0.107 | [6] 0.056 | [7] -0.002 | [8] -0.042 | [9] 0.027 | [10] -0.024

MRPS25 (UniProt P82663)
inactive: [1] -0.059 | [2] 0.12 | [3] -0.021 | [4] -0.007 | [5] 0.074 | [6] -0.071 | [7] 0.017 | [8] -0.018 | [9] -0.106 | [10] -0.091

NUP98 (UniProt P52948)
inactive: [1] -0.021 | [2] -0.048 | [3] -0.146 | [4] 0.04 | [5] 0 | [6] -0.071 | [7] 0.041 | [8] 0.03 | [9] -0.019 | [10] 0.013

MSTO1 (UniProt Q9BUK6)
inactive: [1] 0.012 | [2] 0.009 | [3] -0.003 | [4] -0.028 | [5] -0.162 | [6] -0.105 | [7] -0.003 | [8] -0.002 | [9] -0.027 | [10] 0.043

NAP1L1 (UniProt P55209)
UniProt P55209, sequence (P55209 whole entry, looked up): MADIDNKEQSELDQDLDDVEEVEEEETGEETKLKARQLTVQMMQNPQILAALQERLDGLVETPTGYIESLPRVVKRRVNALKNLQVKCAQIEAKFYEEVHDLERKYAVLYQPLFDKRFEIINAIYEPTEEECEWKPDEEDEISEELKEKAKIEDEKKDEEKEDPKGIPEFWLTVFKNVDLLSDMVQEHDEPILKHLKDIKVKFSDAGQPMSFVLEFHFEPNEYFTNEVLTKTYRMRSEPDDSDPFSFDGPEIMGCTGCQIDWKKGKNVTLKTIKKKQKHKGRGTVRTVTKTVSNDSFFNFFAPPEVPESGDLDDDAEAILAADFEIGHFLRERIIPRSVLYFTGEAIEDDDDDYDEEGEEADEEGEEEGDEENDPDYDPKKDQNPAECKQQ
inactive: [1] 0.04 | [2] -0.041 | [3] -0.012 | [4] -0.003 | [5] 0.021 | [6] 0.017 | [7] 0.021 | [8] -0.029 | [9] 0.105 | [10] 0.004

MLX (UniProt Q9UH92)
UniProt Q9UH92, sequence (Q9UH92 whole entry, looked up): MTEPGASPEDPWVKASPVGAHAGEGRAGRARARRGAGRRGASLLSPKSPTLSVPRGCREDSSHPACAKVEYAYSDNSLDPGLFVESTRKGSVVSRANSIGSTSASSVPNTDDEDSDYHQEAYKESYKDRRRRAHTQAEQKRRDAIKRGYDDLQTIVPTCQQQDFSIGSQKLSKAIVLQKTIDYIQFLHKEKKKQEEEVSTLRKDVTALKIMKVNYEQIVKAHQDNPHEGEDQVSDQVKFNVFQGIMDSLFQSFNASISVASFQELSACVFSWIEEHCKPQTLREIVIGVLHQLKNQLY
inactive: [1] -0.033 | [2] -0.058 | [3] -0.132 | [4] 0.077 | [5] -0.163 | [6] -0.236 | [7] 0.14 | [8] 0.016 | [9] 0.043 | [10] -0.008

NAPG (UniProt Q99747)
inactive: [1] -0.071 | [2] -0.014 | [3] -0.067 | [4] -0.012 | [5] -0.069 | [6] -0.248 | [7] 0.028 | [8] 0.016 | [9] 0 | [10] 0.016

OAT (UniProt P04181)
UniProt P04181, sequence (P04181 whole entry, looked up): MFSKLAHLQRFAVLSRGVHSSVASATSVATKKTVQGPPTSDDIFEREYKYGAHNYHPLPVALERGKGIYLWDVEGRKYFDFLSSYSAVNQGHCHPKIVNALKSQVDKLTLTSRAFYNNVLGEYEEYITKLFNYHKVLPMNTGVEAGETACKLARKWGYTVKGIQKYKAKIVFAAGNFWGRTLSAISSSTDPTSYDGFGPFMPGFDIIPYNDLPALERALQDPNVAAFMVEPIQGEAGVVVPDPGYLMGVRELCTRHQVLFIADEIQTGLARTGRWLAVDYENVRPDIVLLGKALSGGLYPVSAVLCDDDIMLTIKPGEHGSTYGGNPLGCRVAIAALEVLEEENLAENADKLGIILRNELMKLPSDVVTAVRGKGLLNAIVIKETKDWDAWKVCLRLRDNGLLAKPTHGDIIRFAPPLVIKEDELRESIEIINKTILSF
active: [6] -0.245
inactive: [1] 0.044 | [2] -0.006 | [3] -0.044 | [4] -0.053 | [5] -0.113 | [7] 0.007 | [8] -0.027 | [9] -0.006 | [10] -0.007

NSMCE4A (UniProt Q9NXX6)
inactive: [1] 0.077 | [2] -0.116 | [3] -0.059 | [4] 0.051 | [5] 0.003 | [6] 0.252 | [7] 0.008 | [8] 0 | [9] -0.052 | [10] -0.124

MRPL46 (UniProt Q9H2W6)
inactive: [1] -0.069 | [2] -0.012 | [3] 0.077 | [4] 0.029 | [5] -0.008 | [6] -0.073 | [7] 0.064 | [8] 0.03 | [9] -0.004 | [10] -0.026

NFATC2IP (UniProt Q8NCF5)
UniProt Q8NCF5, sequence (Q8NCF5 whole entry, looked up): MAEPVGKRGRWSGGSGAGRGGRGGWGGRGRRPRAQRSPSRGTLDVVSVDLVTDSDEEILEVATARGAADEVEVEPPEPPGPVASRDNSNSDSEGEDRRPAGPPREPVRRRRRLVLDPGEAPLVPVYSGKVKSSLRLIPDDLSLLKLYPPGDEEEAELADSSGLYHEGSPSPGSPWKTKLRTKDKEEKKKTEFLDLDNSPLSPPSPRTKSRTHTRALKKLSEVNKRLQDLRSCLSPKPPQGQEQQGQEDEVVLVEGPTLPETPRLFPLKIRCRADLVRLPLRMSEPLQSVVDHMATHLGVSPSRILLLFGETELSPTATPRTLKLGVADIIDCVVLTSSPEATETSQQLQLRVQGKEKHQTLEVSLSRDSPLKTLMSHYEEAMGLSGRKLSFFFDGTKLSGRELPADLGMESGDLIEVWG
inactive: [1] -0.014 | [2] -0.036 | [3] -0.051 | [4] -0.003 | [5] -0.224 | [6] -0.161 | [7] -0.006 | [8] -0.032 | [9] 0.069 | [10] -0.022

NSUN2 (UniProt Q08J23)
inactive: [1] -0.02 | [2] -0.029 | [3] -0.165 | [4] 0.062 | [5] -0.008 | [7] 0.026 | [8] 0.058 | [9] 0.008 | [10] -0.075
active: [6] -0.314

NDFIP1 (UniProt Q9BT67)
UniProt Q9BT67, sequence (Q9BT67 whole entry, looked up): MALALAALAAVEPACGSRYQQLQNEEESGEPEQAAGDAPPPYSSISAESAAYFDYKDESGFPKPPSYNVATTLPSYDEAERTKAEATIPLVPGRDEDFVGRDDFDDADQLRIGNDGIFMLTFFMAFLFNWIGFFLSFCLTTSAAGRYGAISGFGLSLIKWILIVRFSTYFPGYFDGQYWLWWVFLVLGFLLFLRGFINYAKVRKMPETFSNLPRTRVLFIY
active: [6] -1.2
inactive: [1] -0.135 | [2] -0.083 | [3] 0.146 | [4] 0.084 | [5] -0.401 | [7] 0.302 | [8] 0.048 | [9] 0.241 | [10] 0.152

MPP1 (UniProt Q00013)
inactive: [1] -0.073 | [2] -0.047 | [3] -0.071 | [4] 0.075 | [5] -0.087 | [6] -0.147 | [7] 0.023 | [8] 0.011 | [9] -0.023 | [10] 0.029

MRPS27 isoform 2 (UniProt Q92552)
inactive: [1] -0.116 | [2] 0.019 | [3] -0.002 | [4] 0.069 | [5] -0.104 | [6] -0.161 | [7] -0.011 | [8] -0.022 | [9] -0.021 | [10] -0.06

OGFOD1 (UniProt Q8N543)
inactive: [1] 0.07 | [2] -0.036 | [3] 0.009 | [4] -0.05 | [5] -0.023 | [6] -0.018 | [7] 0.035 | [8] -0.011 | [9] -0.028 | [10] 0.036

NMU (UniProt P48645)
inactive: [1] -0.052 | [2] 0.027 | [3] 0.034 | [4] 0.063 | [5] 0.011 | [6] 0.123 | [7] 0.313 | [8] -0.106 | [9] 0.03 | [10] -0.174

MND1 (UniProt Q9BWT6)
UniProt Q9BWT6, sequence (Q9BWT6 whole entry, looked up): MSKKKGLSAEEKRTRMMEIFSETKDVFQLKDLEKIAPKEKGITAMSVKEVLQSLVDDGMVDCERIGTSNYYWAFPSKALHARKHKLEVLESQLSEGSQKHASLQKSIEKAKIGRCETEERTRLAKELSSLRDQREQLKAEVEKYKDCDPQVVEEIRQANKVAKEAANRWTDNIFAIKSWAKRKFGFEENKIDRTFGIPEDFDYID
inactive: [1] -0.022 | [2] 0.069 | [3] -0.053 | [4] 0.052 | [5] 0.008 | [6] -0.182 | [7] 0.173 | [8] 0.076 | [9] 0.058 | [10] 0.043

NDUFA12 (UniProt Q9UI09)
UniProt Q9UI09, sequence (Q9UI09 whole entry, looked up): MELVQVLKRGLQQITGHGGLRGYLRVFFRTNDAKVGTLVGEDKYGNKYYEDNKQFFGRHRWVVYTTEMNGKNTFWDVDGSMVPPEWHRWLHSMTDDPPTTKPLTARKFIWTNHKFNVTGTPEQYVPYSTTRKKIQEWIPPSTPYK
inactive: [1] 0.05 | [2] -0.078 | [3] -0.04 | [4] -0.043 | [5] -0.128 | [7] 0.021 | [8] -0.06 | [9] -0.012 | [10] 0.122
active: [6] -0.31

NOSIP (UniProt Q9Y314)
inactive: [1] -0.401 | [2] -0.032 | [3] -0.033 | [4] -0.065 | [5] -0.135 | [6] -0.106 | [7] -0.039 | [8] 0.085 | [9] -0.143 | [10] 0.186
